Consider 102 compounds from PubChem BioAssay AID588511 (Johns Hopkins Ion Channel Center, 2011).

Out of some 310,000 compounds screened, about 3,600 (1.2%) were called active. The sample holds actives, similar compounds and a random draw of the others, so the mix is not that of the screen.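 The calls were made as follows: active = ratio plate-corrected score three or more library SD toward inhibition, starting fluorescence score within five deviations; inactive = the rest.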

The target in the assay is Anoctamin-1 (Mus musculus) (UniProt Q8BHY3). The experiment in a line: TMEM16A chloride channel inhibitors, primary screen, cell-based, HTS (AID 588511).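 As to normalized B-score (activity score, 25-100; higher = stronger inhibition): score derived from kinetic fluorescence span divided by baseline fluorescence per well.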 The conditions noted are these: HEK293 TMEM16A/YFP iodide influx fluorescence, ionomycin; at 10 µM.
Anoctamin-1 (Mus musculus), sequence (Q8BHY3 whole entry, looked up): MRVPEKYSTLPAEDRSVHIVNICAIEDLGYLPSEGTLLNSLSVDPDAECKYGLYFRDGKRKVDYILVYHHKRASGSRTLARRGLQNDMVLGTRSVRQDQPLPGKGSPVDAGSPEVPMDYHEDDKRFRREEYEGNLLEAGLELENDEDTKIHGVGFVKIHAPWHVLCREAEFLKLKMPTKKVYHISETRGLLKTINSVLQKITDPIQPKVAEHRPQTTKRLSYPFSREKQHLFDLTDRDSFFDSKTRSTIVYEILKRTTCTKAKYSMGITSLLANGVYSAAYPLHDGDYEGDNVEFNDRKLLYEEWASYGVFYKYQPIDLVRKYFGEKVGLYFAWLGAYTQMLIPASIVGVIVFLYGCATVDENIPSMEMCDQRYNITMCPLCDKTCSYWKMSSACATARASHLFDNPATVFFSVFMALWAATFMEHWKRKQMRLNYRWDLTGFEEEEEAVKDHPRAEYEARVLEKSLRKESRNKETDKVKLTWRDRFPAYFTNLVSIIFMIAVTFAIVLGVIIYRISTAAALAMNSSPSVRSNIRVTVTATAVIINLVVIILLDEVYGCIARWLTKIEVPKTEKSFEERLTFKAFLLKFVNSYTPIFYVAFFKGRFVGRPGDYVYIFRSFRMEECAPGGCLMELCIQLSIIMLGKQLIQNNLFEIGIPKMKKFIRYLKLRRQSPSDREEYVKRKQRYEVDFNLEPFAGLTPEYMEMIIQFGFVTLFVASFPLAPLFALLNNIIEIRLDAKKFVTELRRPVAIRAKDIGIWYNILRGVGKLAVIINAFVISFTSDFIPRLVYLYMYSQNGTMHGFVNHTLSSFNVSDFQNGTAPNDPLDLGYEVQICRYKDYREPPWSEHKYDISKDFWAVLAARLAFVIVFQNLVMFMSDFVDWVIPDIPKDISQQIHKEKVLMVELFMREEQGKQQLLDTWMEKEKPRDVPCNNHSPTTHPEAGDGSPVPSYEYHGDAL
Turning to `COC(c1ccccc1)(c1ccccc1)C(Oc1nc(C)cc(C)n1)C(=O)O` (configuration not stated), the normalized B-score (activity score, 25-100; higher = stronger inhibition) result was “inactive”.

Consider `CCCCn1ccnc1C(=O)c1cccc(S(=O)(=O)N2c3ccccc3CC2C)c1` (configuration not stated), for which the normalized B-score (activity score, 25-100; higher = stronger inhibition) was 25 (active). To `Cc1ccc(-n2c(SCC(=O)NCCC3=CCCCC3)nc3n[nH]c(C)c3c2=N)cc1Cl` belongs “inactive”; to `CC1CCN(Cc2nc3c(c(=O)n(C)c(=O)n3C)n2CCc2ccccc2)CC1`, “inactive”; to `Cc1noc(C)c1-c1nc(CSc2ccc(Cl)cc2)no1`, “inactive”. To `Cc1cccc(-c2nc(CS(=O)CC(=O)NC(C)CCc3ccccc3)c(C)o2)c1` (configuration not stated) belongs “inactive”; to `N#Cc1c(-c2ccccc2)nc(SCc2ccc([N+](=O)[O-])cc2)[nH]c1=O`, “inactive”; to `CCOC(=O)c1ccc(-n2c(CCC(=O)O)ccc2-c2ccccc2)cc1`, “inactive”. To `Cc1nc2c(C(=O)NCc3ccc4c(c3)OCO4)c[nH]n2c(=O)c1Cc1ccccc1F` belongs 100 (active); to `CC(C)(C)c1ccc(CCC2OCC(CN3CCOCC3)O2)cc1` (configuration not stated), “inactive”; to `CCn1c(C)nc2c1C(=O)c1ccccc1C2=O`, “inactive”. On to `CCOC(=O)C1CCN(c2ncnc3c2c(-c2ccccc2)cn3-c2ccc(C)cc2)CC1`, for which the normalized B-score (activity score, 25-100; higher = stronger inhibition) result is “inactive”. Take `CCOc1cc(/C=C2/C(=N)N3OC(C)=CC3=NC2=O)ccc1OC`: the normalized B-score (activity score, 25-100; higher = stronger inhibition) entry is “inactive”. Consider `CSc1nc2nc3c(c(=O)n2[nH]1)CCC3`, for which the normalized B-score (activity score, 25-100; higher = stronger inhibition) result is “inactive”.

As to `O=C(NCCCn1ccnc1)C1CCCN(S(=O)(=O)c2cc(Cl)ccc2Cl)C1` (configuration not stated), the normalized B-score (activity score, 25-100; higher = stronger inhibition) entry is “inactive”.

On to `CCn1c(SCC(=O)NCC2CCCO2)nc2cc(S(=O)(=O)N3CCCCC3)ccc21` (configuration not stated), for which the normalized B-score (activity score, 25-100; higher = stronger inhibition) result was “inactive”. Then `CC(=O)Nc1cccc(OCC(=O)/C=C2\N(C)c3ccccc3C2(C)C)c1`, with 100 (active); and `CS(=O)(=O)c1sc(C(=O)NC(=S)Nc2ccc(OC(F)(F)F)cc2)c2c1C=CCC2`, with “inactive”; and `Cc1nc(SC(C)C)[nH]c(=O)c1Cc1ccccc1`, with “inactive”.

As to `CC(C)NC(=O)NCCCCCCS(C)=O` (configuration not stated), the normalized B-score (activity score, 25-100; higher = stronger inhibition) result is “inactive”. To `C#CCOCCOCCOCCNc1nc(N2CCN(C(=O)CCCCCCCCCCNC(=O)Cn3cc(CCCCCN)nn3)CC2)nc(N2CCN(C(=O)CCCCCCCCCCNC(=O)[C@H](CO)n3cc(CCCSC)nn3)CC2)n1` belongs “inactive”; to `C[C@H]1CCC(=O)N([C@H](CSc2ccccc2)Cc2ccccc2)CC1`, 25 (active); to `CCOc1cc(/C=N/NC(=O)c2cccc(S(=O)(=O)N3CCOCC3)c2)ccc1OCC(=O)N(C)C`, “inactive”. To `O=c1[nH]c(SCc2cccc(F)c2)nc2ccccc12` belongs “inactive”; to `Cc1ccc(-c2c[n+](=O)c3c(n2[O-])CCC3)cc1`, “inactive”; to `CC1(C)CC(N2CCN(C(c3ccccc3)c3ccccc3)CC2)=CC(=[N+]2CCCCC2)C1`, 100 (active).

As for `CCCc1cc(C(=O)N2CCCC(CO)(CCCc3ccccc3)C2)n(C)n1` (configuration not stated), the normalized B-score (activity score, 25-100; higher = stronger inhibition) result was “inactive”. To `COc1cc(C(=O)N(C)Cc2cccc(OC)c2OC)ccc1OCC(=O)Nc1cccc(C(F)(F)F)c1` belongs 100 (active). Then `Cc1cccc(-n2c(=O)c3c(C)c(C)sc3n(CC(N)=O)c2=O)c1`, with “inactive”. Then `CCOC(=O)C1CCN(Cc2nnc(-c3cccc(Br)c3)o2)CC1`, with “inactive”; and `Cc1cc(=O)oc2c1c(C)nn2-c1ccc(Cl)cc1`, with “inactive”; and `Cc1cnc(NC(=O)c2ccccn2)s1`, with “inactive”. Turning to `CCN(CC)CCCNC(=O)CCn1nc(-c2ccc(Cl)cc2)ccc1=O`, the normalized B-score (activity score, 25-100; higher = stronger inhibition) result is “inactive”. To `CC1CCCCN1CCCNC(=O)Cn1ncc2c([nH]c3ccccc32)c1=O` (configuration not stated) belongs “inactive”. Take `O=C(COc1cc(Cl)c(Cl)cc1Cl)NC(=O)NC1CCCC1`: the normalized B-score (activity score, 25-100; higher = stronger inhibition) result was “inactive”. Then `Cn1c(=O)n(C)c2cc(S(=O)(=O)N3CCCc4ccccc43)ccc21`, with 25 (active); and `CC(Sc1nnc(Cc2ccc([N+](=O)[O-])cc2)o1)C(N)=O` (configuration not stated), with “inactive”. Then `OCCn1c(-c2ccccc2)csc1=Nc1ccccc1`, with 25 (active); and `CCCc1cc(=O)[nH]c(SCC(=O)c2c(N)n(CC(C)C)c(=O)n(C)c2=O)n1`, with “inactive”. Then `CC(c1ccccn1)N(CCN(C)C)C(=S)Nc1ccccc1F` (configuration not stated), with “inactive”. As for `COc1ccc(S(=O)(=O)N(CCCN2CCCC2=O)Cc2cc3c(C)ccc(C)c3[nH]c2=O)cc1`, the normalized B-score (activity score, 25-100; higher = stronger inhibition) result is “inactive”.

With `CCn1c(=O)c(=O)n(CC)c2cc(S(=O)(=O)N3CCc4ccccc43)ccc21`, the normalized B-score (activity score, 25-100; higher = stronger inhibition) entry was “inactive”.

Take `COc1ccc(N2CCN(C(=O)CNC(=O)c3ccc(Br)o3)CC2)cc1`: the normalized B-score (activity score, 25-100; higher = stronger inhibition) entry is “inactive”.

With `O=C(Nc1cccnc1)c1noc2c1CCCCC2`, the normalized B-score (activity score, 25-100; higher = stronger inhibition) entry is “inactive”. As for `CCN(CC)C(=O)Oc1ccc(OC(=O)N(CC)CC)cc1`, the normalized B-score (activity score, 25-100; higher = stronger inhibition) result was “inactive”. To `Cc1cccc(N(Cc2ccccc2)C(=O)c2cc(S(=O)(=O)N3CCOCC3)ccc2F)c1` belongs “inactive”; to `Cc1ccc(NC(=O)Cn2c(=O)n(CCC(=O)NC3CCN(Cc4ccccc4)CC3)c(=O)c3ccccc32)cc1`, “inactive”; to `CC(C)Cn1cnc2c1c(=O)n(CC(=O)NN)c(=O)n2Cc1ccccc1`, “inactive”. To `CC(=O)Nc1ccc(Sc2ccccc2C(=O)N2CCCC2)cn1` belongs “inactive”; to `CN(C)c1cc[n+](Cc2ccccc2)cc1`, 25 (active); to `Fc1ccc2[nH]c3c(N4CCSCC4)ncnc3c2c1`, 100 (active). To `CSc1nc2ccc(S(=O)(=O)N3CCc4ccccc43)cc2s1` belongs “inactive”; to `Cc1ccc(CNC(=O)c2ccc(CS(=O)Cc3cccc(Cl)c3)o2)cc1` (configuration not stated), “inactive”.

Turning to `O=C1NC(c2ccccc2)=NC1(Nc1ccccn1)C(F)(F)F` (configuration not stated), the normalized B-score (activity score, 25-100; higher = stronger inhibition) result was “inactive”.

With `O=C(NCCc1ccc(Cl)cc1Cl)c1cc([N+](=O)[O-])c[nH]c1=O`, the normalized B-score (activity score, 25-100; higher = stronger inhibition) was 100 (active). To `O=C(CSc1nnc(-c2cccs2)n1Cc1ccccc1)N1CCc2ccccc2C1` belongs “inactive”; to `CC1(C)CCc2nc(SCc3ccccc3)c(C#N)cc2C1`, “inactive”; to `CN1OC(COC(=O)c2ccc(Cl)cc2)CC1c1ccccc1` (configuration not stated), 100 (active). On to `CCCCNC(=O)CSc1nc2n[nH]c(C)c2c(=N)n1-c1cccc(Cl)c1C`, for which the normalized B-score (activity score, 25-100; higher = stronger inhibition) is 25 (active). To `CCCC(C)n1[nH]c(=O)c2c(C)cc(C)nc21` (configuration not stated) belongs “inactive”; to `O=C(NC(=S)Nc1ncccn1)c1ccccc1Br`, “inactive”. Take `CCc1cccc(NC(=O)COC(=O)C2CCN(c3ccc(C(F)(F)F)cn3)CC2)c1`: the normalized B-score (activity score, 25-100; higher = stronger inhibition) result was “inactive”.

For `CN(C)CCCO/N=C(\c1ccccc1)c1ccncc1`, the normalized B-score (activity score, 25-100; higher = stronger inhibition) result is “inactive”. Consider `CCc1ccc(NC(=O)C(=O)NNC(=O)c2cccs2)cc1`, for which the normalized B-score (activity score, 25-100; higher = stronger inhibition) result is “inactive”. Then `COc1ccc(-c2c(-c3ccc(OC)cc3O)nc(C)nc2C(F)(F)F)cc1`, with “inactive”; and `CSc1cccc(NC(=S)N(Cc2ccccc2)Cc2ccccn2)c1`, with “inactive”.

With `CC(C)Nc1nnc(SCC(=O)/C=C2\N(C)c3ccccc3C2(C)C)s1`, the normalized B-score (activity score, 25-100; higher = stronger inhibition) result is “inactive”. To `COC(=O)c1ccccc1NC(=O)c1ccccc1NS(C)(=O)=O` belongs “inactive”; to `Cc1c(NS(=O)(=O)c2ccc(NC3CCCC3)c([N+](=O)[O-])c2)c(=O)n(-c2ccccc2)n1C`, “inactive”; to `O=C(Cc1c(F)cccc1Cl)Nc1ncc([N+](=O)[O-])s1`, 100 (active).

As for `COC(C(=O)Nc1ccc(C(C)=O)cc1)c1ccccc1` (configuration not stated), the normalized B-score (activity score, 25-100; higher = stronger inhibition) entry was “inactive”.

Take `COc1ccc(NC(=O)C2CCN(S(=O)(=O)c3ccc4[nH]c(=O)oc4c3)CC2)c(OC)c1`: the normalized B-score (activity score, 25-100; higher = stronger inhibition) result is “inactive”. To `Fc1cc(F)c2nc(N3CCOCC3)sc2c1` belongs “inactive”.

Consider `COc1ccc(NC(=O)C2=CC(c3ccc(OC)c(OC)c3)=NS(=O)(=O)N2C)cc1`, for which the normalized B-score (activity score, 25-100; higher = stronger inhibition) was 25 (active).

On to `Cc1cc(=O)oc2c3c(cc(OCC(=O)N[C@H](C(=O)O)c4ccccc4)c12)OC(C)(C)CC3`, for which the normalized B-score (activity score, 25-100; higher = stronger inhibition) result is “inactive”. For the compound `O=C(C1CC1)N1CCN=C1SCc1ccc(Cl)cc1`, the normalized B-score (activity score, 25-100; higher = stronger inhibition) result was “inactive”. To `Cc1cc(C=O)c(C)n1-c1ccc(NC2CCCCC2)c([N+](=O)[O-])c1` belongs 100 (active). Then `CNS(=O)(=O)c1cnccc1N1CCN(c2cccc(C)c2)CC1`, with “inactive”; and `COc1cccc(C(=O)NNS(=O)(=O)c2ccc(F)cc2)c1`, with “inactive”; and `CCOc1ccc(NC(=O)CCCCCN2C(=O)[C@@H]3Cc4ccccc4CN3C2=O)cc1`, with “inactive”. To `COC(=O)c1cc(NC(=O)c2cc(C(C)(C)C)nn2Cc2cccc(C)c2)ccc1N1CCOCC1` belongs “inactive”. As to `Cc1ccc(-c2noc(CSc3nnnn3-c3ccccc3)n2)cc1`, the normalized B-score (activity score, 25-100; higher = stronger inhibition) is 100 (active). Turning to `C[C@@H]1NC(=O)c2cc([N+](=O)[O-])cc(F)c2NCCC[C@@H](C(N)=O)NC(=O)[C@H](CC(N)=O)NC1=O`, the normalized B-score (activity score, 25-100; higher = stronger inhibition) entry is “inactive”. Then `CCCc1cc(-c2nc(-c3ccc(C)cc3)cs2)ccn1`, with “inactive”; and `Cc1cc(C)c(S(=O)(=O)c2cc(F)ccc2C)c(=O)[nH]1`, with “inactive”; and `COc1cc(CC(=O)Nc2nc(-c3ccc(F)c(F)c3)cs2)cc(OC)c1OC`, with 25 (active). Then `CCOn1c(=O)c(=O)n(O)c2ccccc21`, with “inactive”; and `CC(=O)NCCc1ccc(S(=O)(=O)Nc2ccc(C)c(S(=O)(=O)N3CCOCC3)c2)cc1`, with “inactive”; and `CCC(C)NCCOCCOc1ccc(Br)cc1C` (configuration not stated), with “inactive”. Then `CCN(CC)S(=O)(=O)c1ccc(N(C)CCc2ccc(OC)c(OC)c2)nc1`, with “inactive”. For the compound `Cc1ccc(S(=O)(=O)N2[C@@H](c3cccc(Cl)c3)C(C(=O)O)=CC[C@H]2c2ccc(Cl)c(Cl)c2)cc1`, the normalized B-score (activity score, 25-100; higher = stronger inhibition) was 100 (active). Take `COc1ccc(S(=O)(=O)NCCc2c[nH]c3ccccc23)cc1OC`: the normalized B-score (activity score, 25-100; higher = stronger inhibition) entry is “inactive”.

Take `C=CCn1c2ccccc2c2nnc(SCc3[nH]c(=O)[nH]c3C(=O)CCCCC(=O)OCC)nc21`: the normalized B-score (activity score, 25-100; higher = stronger inhibition) entry was “inactive”. For `Cc1cc(-c2ccc(C)c(S(=O)(=O)Nc3ccc(S(N)(=O)=O)cc3)c2)on1`, the normalized B-score (activity score, 25-100; higher = stronger inhibition) result is “inactive”. For `CN(C)CCOc1ccc(Cl)cc1C(C)(C)C`, the normalized B-score (activity score, 25-100; higher = stronger inhibition) result is “inactive”. Then `O=[N+]([O-])c1cc(Cl)cc(/C=N/NC(=S)Nc2cc(S(=O)(=O)N3CCOCC3)ccc2Cl)c1O`, with 100 (active); and `COc1cccc(CNC(=O)c2cccnc2Sc2ccc(Cl)cc2)c1`, with “inactive”. Turning to `CCCCC(=O)NNC(=S)NC(=O)C(c1ccccc1)c1ccccc1`, the normalized B-score (activity score, 25-100; higher = stronger inhibition) is 25 (active). To `O=C(CSCc1ccc(Cl)cc1)N1CCCCC1` belongs “inactive”; to `Cc1ccc(CNS(=O)(=O)CCNC(=O)c2ccccc2)cc1`, “inactive”; to `Nc1nnc2c(C(F)(F)F)nc3ccccc3n12`, “inactive”.

With `CCOC(=O)C1=C(CN2CCc3ccccc32)NC(=O)NC1c1ccc(Cl)cc1` (configuration not stated), the normalized B-score (activity score, 25-100; higher = stronger inhibition) result was “inactive”.
